These results are taken from PubChem BioAssay (NCI).

Compounds without any hit were thinned out: in the full panel of roughly 83,000, 20% have a hit.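 Plates (96-well) were seeded with cells, treated with compound at one concentration, and incubated for 48 hours before percent growth was determined.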 Values without a mark were called inactive. Active and inactive are the calls of the source. The calls were made as follows: active = growth percent below 10; inactive = the rest.

Holding throughout (experiment): NCI-60 one-dose screen, 48 h (100 = growth as untreated, 0 = no growth, -100 = all killed)
What all share (details): 10 µM unless noted

Test [1] deals with HCT-15 colon.
In test [2] the test system is HT29 colon.
For test [3], the system named is SNB-75 CNS.
Test [4] has as its system SNB-19 CNS.
Test [5] concerns U251 CNS.
The subject of test [6] is PC-3 prostate.
The test system of test [7] is SK-MEL-5 melanoma.
For test [8], the system named is UACC-62 melanoma.
Test [9] relates to LOX IMVI melanoma.
Test [10] deals with SK-MEL-28 melanoma.
The test system of test [11] is SK-MEL-2 melanoma.
Test [12] deals with EKVX NSCLC.
Test [13] has as its system SN12C renal.
The subject of test [14] is UO-31 renal.
Test [15] concerns TK-10 renal.
Test [16] deals with ACHN renal.
Test [17] concerns CAKI-1 renal.
The subject of test [18] is A498 renal.
Test [19] relates to CCRF-CEM leukemia.
The subject of test [20] is MOLT-4 leukemia.

Take `Cc1ccc(N2CCN(C3=C(Cl)C(=O)c4ncccc4C3=O)CC2)cc1`: the growth in [1] was 21%; in test [2], 106%; in [3] it was 99.1%; in test [4] it was 70.3%; in test [5], 72.4%; in test [6], 63.3%. Further, the growth was 90.4% in test [7]; 29.2% in test [8]; -32.6% (active) in [9]; 80.9% in test [10]; 94.4% in [11]; 97% in [12]. Besides, the growth was 27.8% in test [13]; 32% in test [14]; 133% in [15]; 1.41% (active) in test [16]; 44.3% in test [17]; 111% in test [18]. In addition, the results for the growth in test [19] and in [20] were 5.41% (active) and 13.9%, respectively.

In the case of `CN1CCN(c2ccc(Nc3nc(NCCNC(=O)c4ccccc4)c4sccc4n3)cc2)CC1`, the growth is 20.7% in test [1]; 4.23% (active) in [2]; 81% in test [3]; 88.4% in [4]; 18.3% in [5]; 61.8% in test [6]. The growth in test [7] was 21.3%; in test [8] it was 53%; in [9], 5.15% (active); in test [10] it was 59.5%; in test [11], 96.6%; in [12], 97.3%. Further, the growth is 74% in [13]; 66% in test [14]; 137% in test [15]; 54.6% in [16]; 48.3% in test [17]; 130% in test [18]. Further, the growth in test [19] was 27.9%; in test [20], 13.9%.

Consider `N#Cc1c(-c2cccs2)cc(-c2cnccn2)nc1SCC(=O)N/N=C/c1ccncc1`, for which the growth in test [1] was 106%; in test [2] it was 109%; in test [3] it was 99.3%; in test [4], 101%; in test [5] it was 105%; in test [6], 96.4%. For the same molecule, the growth was 101% in [7]; 91.4% in [8]; 101% in test [9]; 112% in [10]; 121% in test [11]; 99% in test [12]. Further, the growth is 110% in test [13]; 88.4% in test [14]; 128% in [15]; 109% in test [16]; 95.9% in test [17]; 116% in test [18]. The results for the growth in [19] and in test [20] were 103% and 117%, respectively.

For the molecule `CCCCCCNC(=O)Oc1ccc(/C(=C(/C)c2ccc(OC)cc2)c2ccc(OCCN3CCCCCC3)cc2)cc1`, the growth was -39.1% (active) in test [1]; -34% (active) in [2]; 76.8% in [3]; 39.2% in test [4]; 19.6% in [5]; 24.5% in test [6]. Also, the growth in test [7] was 61.2%; in test [8], 5.76% (active); in [9], -94.2% (active); in test [10], -36.1% (active); in test [11], 74.5%; in [12] it was 54.8%. The growth in test [13] was 14.5%; in [14], 6.69% (active); in test [15], 92.1%; in [16], 47.7%; in test [17], 17.3%; in test [18] it was 64.2%. Further, the growth in test [19] is 12.4%; in [20] it was 9.66% (active).

Consider `COc1ccccc1/C=C/C(=O)c1nnn(-c2ccc(F)cc2)c1C`, for which the growth in test [1] is 22.9%; in test [2] it was 4.8% (active); in [3], 40.6%; in test [4], 63.2%; in test [5], 36.3%; in [6], 68.9%. Also, the growth was 79.3% in [7]; 59.4% in test [8]; 2.13% (active) in test [9]; 75.2% in test [10]; 93.2% in test [11]; 69.3% in test [12]. Moreover, the growth in [13] was 68.5%; in test [14], 38.1%; in test [15] it was 110%; in test [16], 46.1%; in [17] it was 38.5%; in test [18] it was 66.8%. Moreover, the growth in test [19] is 14%; in [20], 45%.

On to `N#Cc1c(-c2cccs2)cc(-c2cnccn2)nc1SCC(=O)N/N=C/c1ccccc1`, for which the growth in test [1] was 39.1%; in test [2], 37.3%; in [3], 12.6%; in test [4] it was 39.7%; in test [5] it was 11.9%; in test [6], 65.2%. The growth in test [7] is 4.1% (active); in [8], 55.3%; in test [9] it was -28.7% (active); in test [10] it was 43.9%; in test [11], 103%; in test [12], 56.2%. Further, the growth in [13] is 45.5%; in [14], 75.8%; in test [15], -14.7% (active); in test [16], 56.9%; in test [17] it was 48.2%; in [18], 87.8%. The results for the growth in [19] and in test [20] were 62.6% and 71.8%, respectively.

Turning to `Cc1ccc2c(n1)C(=O)C(Cl)=C(Nc1ccc(C(C)C)cc1)C2=O`, the growth was -60.1% (active) in test [1]; 102% in test [2]; 109% in test [3]; 75.4% in test [4]; 70.2% in test [5]; 54% in test [6]. Moreover, the growth is 37.3% in [7]; 86.3% in [8]; -66.3% (active) in test [9]; 6.95% (active) in test [10]; 71.2% in test [11]; -0.749% (active) in test [12]. The growth is 46.4% in [13]; -65.3% (active) in [14]; 145% in test [15]; -77.2% (active) in test [16]; 77.3% in test [17]; 133% in test [18]. The growth in test [19] is 3.85% (active); in [20], 4.3% (active).
